A short description of test [1]: NCI Yeast Anticancer Drug Screen. Data for the rad50 strain (AID 155).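 Note: 0% = growth of vehicle-only cultures of the same strain.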 To be noted: S. cerevisiae rad50 strain growth inhibition; at 50.0 µM; hits give high values. The method, boiled down:
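Relative growth inhibition (compound vs vehicle) was measured in yeast with a defined repair-gene alteration.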

Test [2] is described as follows: NCI Yeast Anticancer Drug Screen. Data for the mec2-1 strain (AID 157). The note with it: S. cerevisiae mec2-1 strain, at 50.0 µM, hits give high values. The method, boiled down: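 Growth inhibition is read against vehicle-treated controls after compound exposure of the mec2-1 yeast strain, which is defective in DNA damage repair or cell cycle control.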
Test [3] can be described thus: NCI Yeast Anticancer Drug Screen. Data for the sgs1 mgt1 strain (AID 161).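 Note: 0% = growth of cultures given vehicle only.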 The note with it: S. cerevisiae sgs1 mgt1 strain, at 50.0 µM, hits give high values. An outline of the steps: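 This yeast growth screen uses a strain with defined DNA-repair lesions; compound-treated growth is compared with vehicle-treated growth.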
The nature of test [4]: NCI Yeast Anticancer Drug Screen. Data for the cln2 rad14 strain (AID 165).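 Note: 0% = growth equal to vehicle treated cultures.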 To be noted: S. cerevisiae cln2 rad14 strain, at 50.0 µM, hits give high values. An outline of the steps:
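Growth inhibition, relative to vehicle-treated controls, is the read-out. The test organism is a yeast strain with defined genetic alterations, cln2 rad14.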

A short description of test [5]: NCI Yeast Anticancer Drug Screen. Data for the bub3 strain (AID 167). The note with it: S. cerevisiae bub3 mutant strain, at 50.0 µM, hits give high values. An outline of the steps:
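Screening used yeast with an engineered genetic alteration affecting cell cycle control. Compound-exposed cultures were compared with vehicle cultures, and reduced growth was taken as inhibition.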

The nature of test [6]: NCI Yeast Anticancer Drug Screen. Data for the mlh1 rad18 strain (AID 175). To be noted: S. cerevisiae mlh1 rad18 strain growth inhibition; at 50.0 µM; hits give high values. An outline of the steps:
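Cells of a genetically altered yeast strain, deficient in DNA damage repair, were treated with compound. Their growth was then compared with that of vehicle-treated cultures to give inhibition.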

21 molecules from PubChem BioAssay (NCI) can be followed below.

Compounds without any hit were thinned out: in the full panel of roughly 79,000, 15% have a hit. Values without a mark were called inactive. Active and inactive are the calls of the source. Cut-off read from the data, not from the text of the source: active = growth inhibition above about 70%; inactive = the rest.

Regarding `O=C(Nc1ccc2ccccc2c1)c1ccc(Cl)cc1`, the growth inhibition in test [1] is 4.65%; in test [2], -9.65%; in test [3], -15.1%; in test [4], 7.05%; in test [5], 31.4%; in test [6], 1.4%.
Consider `CC(C(O)c1ccc(Cl)cc1)C(O)(C(F)(F)F)C(F)(F)F` (stereo unspecified), for which the growth inhibition in test [1] was 99.2% (active); in test [2] it was 99.3% (active); in test [3] it was 99.2% (active); in test [4] it was 99% (active); in test [5], 99% (active); in test [6] it was 99.4% (active).
`COc1ccc(CCC2c3cc(OC)c(OC)cc3CCN2C)cc1OC` (stereo unspecified): the growth inhibition in test [1] is -41.5%; in test [2], -15.7%; in test [3] it was -6.75%; in test [4], 5.35%; in test [5] it was -19.9%; in test [6] it was -4.85%.
As for `O=C1c2ccccc2C2(Br)C(=O)c3ccccc3C12Br` (stereo unspecified), the growth inhibition is 98.6% (active) in test [1]; 99% (active) in test [2]; 98.8% (active) in test [3]; 98.5% (active) in test [4]; 98.5% (active) in test [5]; 98.9% (active) in test [6].
Turning to `Cc1nc2ccccc2c(=O)o1`, the growth inhibition is -12.2% in test [1]; 7.05% in test [2]; 9.85% in test [3]; 15.1% in test [4]; -5.65% in test [5]; -21% in test [6].
For `Cc1cc2c(C(C)C)c(O)c(O)c(C=Nc3ccc4ccccc4c3)c2c(O)c1-c1c(C)cc2c(C(C)C)c(O)c(O)c(C=Nc3ccc4ccccc4c3)c2c1O`, the growth inhibition was 7.3% in test [1]; -5.2% in test [2]; -6.15% in test [3]; -42.1% in test [4]; -4.6% in test [5]; 1.2% in test [6].
As to `O=C(O)/C=C/c1cnc[nH]1`, the growth inhibition was -4.9% in test [1]; -2.3% in test [2]; -5.65% in test [3]; 11.9% in test [4]; 9.65% in test [5]; -1% in test [6].
On to `Oc1ccc2ccccc2c1Br`, for which the growth inhibition was 45.9% in test [1]; 55.5% in test [2]; 40.2% in test [3]; 26.1% in test [4]; 44.2% in test [5]; 35.6% in test [6].
`Cc1cc2c(cc1Cl)SC(NNc1cnc3ccccc3n1)=NS2(=O)=O`: the growth inhibition in test [1] is 23.3%; in test [2], 21.6%; in test [3], 35.7%; in test [4], 20.2%; in test [5], 19.1%; in test [6], 4.8%.
Consider `CC(=O)Oc1cc(C(C)C)ccc1C`, for which the growth inhibition in test [1] is 26.7%; in test [2], -3.75%; in test [3] it was 18.1%; in test [4], -1.4%; in test [5], 0%; in test [6], 15.4%.
Regarding `CCCOC(=O)CCCCC(=O)OCCC`, the growth inhibition in test [1] is 11.6%; in test [2], 17.9%; in test [3], -8.65%; in test [4], -4%; in test [5], 0.85%; in test [6] it was 11.9%.
For the molecule `CC(C)CN(CC(=O)Nc1cccc(Cl)c1)CC(C)C`, the growth inhibition in test [1] was -4.35%; in test [2], 11.9%; in test [3], 4.15%; in test [4], -17.9%; in test [5] it was 5.25%; in test [6], 2.1%.
As to `N#Cc1c2c([nH]c(=O)c1C#N)CCCC2`, the growth inhibition in test [1] was 15.5%; in test [2], 10.5%; in test [3], 3.2%; in test [4], 9.15%; in test [5], -8.75%; in test [6] it was -23.1%.
With `CCCCCCCCCCCC(=O)OCCSC#N`, the growth inhibition was -7.45% in test [1]; 0.1% in test [2]; -2% in test [3]; -21.4% in test [4]; -0.2% in test [5]; 0.05% in test [6].
As to `O=C1NN=C(C(O)c2ccccc2)C1(O)c1ccccc1` (stereo unspecified), the growth inhibition in test [1] was 8.3%; in test [2] it was -6.25%; in test [3], -0.65%; in test [4] it was 0.2%; in test [5], 2.5%; in test [6], 17.8%.
With `O=C(CCCCl)c1ccc(O)cc1`, the growth inhibition was -29.4% in test [1]; -36% in test [2]; 2.75% in test [3]; 11.8% in test [4]; -17.6% in test [5]; 0.1% in test [6].
For the molecule `CC1(C)N=C(N)NC(Nc2ccccc2)=N1`, the growth inhibition in test [1] was -0.2%; in test [2] it was -6.5%; in test [3] it was -27.6%; in test [4], -26.9%; in test [5], -10.8%; in test [6], -0.05%.
As to `CC1(C)OC(=O)C=C(O)O1.CC1(C)OC(=O)C=C(O)O1.CCO.Oc1ccc2c(c1)CCC2.[Ti]`, the growth inhibition in test [1] was -15.7%; in test [2], -13.5%; in test [3], -29.1%; in test [4], 20.4%; in test [5], -5.05%; in test [6], 6.75%.
As to `CC(C)(C)C(=O)/C(O)=C\c1ccccc1`, the growth inhibition in test [1] was -4.25%; in test [2], 6.2%; in test [3], -12.2%; in test [4] it was -10.7%; in test [5] it was 10.9%; in test [6], -1.2%.
`O=C(NC(=O)c1ccccc1)OC(c1ccccc1)C1CO1` (stereo unspecified): the growth inhibition is -0.7% in test [1]; 9.65% in test [2]; 11.4% in test [3]; 8.55% in test [4]; -34.1% in test [5]; 18.8% in test [6].
On to `CN(C)c1ccc(/C=N/NC(=O)NN)cc1`, for which the growth inhibition in test [1] was 6.2%; in test [2], -12.3%; in test [3], -23.3%; in test [4], -2.85%; in test [5] it was -2.15%; in test [6], -15.9%.
